ELG1 genotox = qHTS screen for small molecules that induce genotoxicity in human embryonic kidney (HEK293T) cells expressing luciferase-tagged ELG1; HEK293T ELG1-luciferase reporter, luminescence, 16 h; Potency, µM (doses to about 46 µM), without a hit: at the top dose activity change, positive = activation, actives largely listed as activators; 1.3% of 330,000 active; AID 504466, 2011; note: % of control where 0% means no effect; nearly all actives have a fitted effect of over 60% in size
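16 hr compound incubation (37 °C, 5% CO2) of HEK293T cells carrying luciferase-tagged ELG1; luciferase then measured by ONE-Glo luminescence after 30 min at RT.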
Luc counter = Counterscreen for Luciferase (Kinase-Glo TM) Inhibition | Luciferin 4-monooxygenase (Photuris pensylvanica), Q27757 | Kinase-Glo luciferase, ATP luminescence, 8 min | Potency, µM (top dose mostly 38.3 µM), for inactives: at the top dose activity change, negative = inhibition, most hits filed as inhibitors | 0.28% of 200,000 active | AID 1379, 2008; note: % is set by controls: 0 for no effect and ±100 for the full control effect; nearly all actives have a fitted effect of over 60% in size
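Substrate mix (final 50 mM imidazole pH 7.2, 50 mM KCl, 7 mM MgCl2, 10 uM ATP, 0.01% Tween 20, 0.05% BSA) plus pin-tool compound, then Kinase-Glo detection mix; 8 min ambient, luminescence read.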
Rab9 prom act = qHTS Assay for Rab9 Promoter Activators; Huh7 Rab9 promoter-luciferase reporter, luminescence, 24 h; Potency, µM (highest dose often 9.22 µM), for inactives: top-dose activation, negative = inhibition, actives largely listed as activators; 2.8% of 320,000 active; AID 485297, 2010; note: % of control where 0% means no effect; nearly all actives have a fitted effect of over 60% in size
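Huh7 reporter line, Rab9 promoter upstream of luciferase. Compound exposure 24 h at 37 °C in reduced-serum medium with 10% FBS. Read-out: luminescence.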
SMN2 splice enh = qHTS Assay for Enhancers of SMN2 Splice Variant Expression | HEK293 SMN2-luciferase splicing reporter, luminescence, 30-36 h | Potency, µM (top dose mostly 46.1 µM), without a hit: top-dose activity change, positive = activation, actives largely listed as activators | 2.8% of 210,000 active | AID 1458, 2008; note: % of control where 0% means no effect; nearly all actives have a fitted effect of over 55% in size
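HEK293 cells carry an SMN2 minigene-luciferase reporter in which exon 7 inclusion puts luciferase in frame. Cells were seeded at 2000 cells/well, attached for 10-12 hours, then exposed to compounds for 30-36 hours at 37C before ONE-Glo luminescence.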
NPC1 promoter act = qHTS Assay for NPC1 Promoter Activators. Potency, µM (series often up to 9.22 µM), without a hit: top-dose activation, usual class: activators. Huh7 NPC1 promoter luciferase reporter, 24 h. AID 485313, 2010. 2.4% of 320,000 active; note: % of control where 0% means no effect; nearly all actives have a fitted effect of over 60% in size
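Huh7 reporter cells (NPC1 promoter driving luciferase) are dosed with compound for 24 h at 37 °C, 5% CO2; luciferase detection reagent is then added and luminescence measured after 10 min at ambient temperature.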
FLuc counter = qHTS profiling assay for firefly luciferase inhibitor/activator using purifed enzyme and Km concentrations of substrates (counterscreen for miR-21 project). Luciferin 4-monooxygenase (Photinus pyralis), P08659. purified FLuc, Km substrates, luminescence inhibition. Potency, µM (doses to about 57.5 µM), without a hit: at the top dose activity change, negative = inhibition, hits mostly inhibitors. 6.9% of 360,000 active. AID 588342, 2011;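 note: plate controls were vehicle for no effect and reference inhibitor for full effect; nearly all actives have a fitted effect of over 55% in size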
Target sequence (P08659 whole entry, looked up): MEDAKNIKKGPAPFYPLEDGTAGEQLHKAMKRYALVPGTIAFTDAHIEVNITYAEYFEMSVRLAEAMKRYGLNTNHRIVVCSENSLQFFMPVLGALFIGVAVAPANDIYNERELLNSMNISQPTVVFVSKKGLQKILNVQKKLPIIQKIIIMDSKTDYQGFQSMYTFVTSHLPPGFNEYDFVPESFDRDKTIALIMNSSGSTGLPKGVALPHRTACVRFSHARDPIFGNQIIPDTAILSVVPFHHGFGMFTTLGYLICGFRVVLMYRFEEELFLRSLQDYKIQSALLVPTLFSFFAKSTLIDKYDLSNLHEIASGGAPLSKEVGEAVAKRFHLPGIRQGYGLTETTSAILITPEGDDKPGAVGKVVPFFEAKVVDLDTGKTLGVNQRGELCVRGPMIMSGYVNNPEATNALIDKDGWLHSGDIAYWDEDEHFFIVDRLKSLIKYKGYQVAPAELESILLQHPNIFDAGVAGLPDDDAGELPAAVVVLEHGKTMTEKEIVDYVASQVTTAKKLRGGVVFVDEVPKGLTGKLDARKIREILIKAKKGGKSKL
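Purified P. pyralis luciferase (10nM final) with 10uM D-luciferin and 10uM ATP (Km levels) in 50mM Tris acetate pH 7.5, 10mM Mg acetate, 0.01% Tween-20, 0.05% BSA; qHTS 6-point titration, ~60 µM downward; luminescence read.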
Starred values were filed as active, the others as inactive; ? = inconclusive; . = no result given; [ ] = dose if it differs, or a comment. Most compounds without a hit are left out; they make up all but 7.4% or so of the library. Calls come from the whole dose curve; as a rule, active = well fitted curve in the direction sought with a large enough effect; inconclusive = small, poorly fitted or top-dose-only effect, or another doubt; inactive = no such curve, though single readings can be large; an effect the other way counts as inactive or inconclusive. Potency is the fitted concentration of half-maximal effect.

SMILES	ELG1 genotox	Luc counter	Rab9 prom act	SMN2 splice enh	NPC1 promoter act	FLuc counter
Cc1cc(Cl)ccc1NC(=O)CN(c1ccccc1Br)S(C)(=O)=O	.	.	.	16%	.	-2%
CCc1cc(C(=O)NC(C)c2ccccc2)no1 (stereo not given)	.	.	.	-2%	.	2%
C/C(=N\NC(=O)c1cc(Br)ccc1O)c1cccc(NC(=O)c2ccccc2F)c1	10%	.	-5%	.	-1%	?
CC(C)c1ccc(/C=C/C(=O)Nc2ccc(CN3CCOCC3)cc2)cc1	-15%	.	-21%	.	-14%	12µM*
CCc1ccc(N(C(=O)CCC(=O)Nc2cc(C)on2)C(C(=O)NC(C)(C)C)c2ccc(OC)cc2)cc1 (stereo not given)	-7%	.	-2%	.	2%	24µM*
Cc1cc(/C=C(\C#N)C(=O)NC2CCCCCC2)c(C)[nH]1	10%	-3%	23%	30%	24%	?
COc1ccc(-c2nc(NC(C)=O)sc2-c2ccc(OC)cc2)cc1	8%	5%	0%	-1%	2%	0%
COc1cc(Nc2cc(C)nc3ncnn23)cc(OC)c1	23µM*	1%	1%	?	-17%	1%
Cc1ccnc(Nc2nc(-c3ccc(O)cc3)cs2)c1	?	.	3.2µM*	.	2.5µM*	8.5µM*
CCc1ccc(CNC(=O)c2ccc(Cn3c(=O)c4cccn4c4cccnc43)cc2)cc1	.	.	.	.	.	0%
CCOC(=O)N1CCc2c(sc(NCc3cccc(F)c3)c2C(=O)Nc2ccc(OC)cc2OC)C1	.	.	.	.	.	15µM*
CC#CCN1c2ccccc2[C@]23C[C@@H](C(=O)OC)N(S(=O)(=O)c4ccc(C(F)(F)F)cc4)C2=NC(C(=O)OC)=C(C(=O)OC)[C@H]13	.	-1%[7.66 µM]	.	-2%[9.22 µM]	.	.
Cc1ccc(NC(=O)CN2C(=O)CCc3ccccc32)cc1C	.	.	.	.	.	24µM*
Cc1ccc(S(=O)(=O)Oc2cc(S(=O)(=O)O)cc3cc(S(=O)(=O)O)cc(N)c23)cc1	.	-6%[7.66 µM]	.	2%[9.22 µM]	.	.
Cc1ccc(OCC(=O)Nc2ccc(-c3nc4ccccc4o3)cc2)c(C)c1	.	.	.	?	.	-1%
O=C(Nc1sc2c(c1C(=O)N1CCOCC1)CCCCC2)c1cccnc1	3%	-1%	-5%	-9%	-2%	4%
CCOC(=O)c1ccc(NC(=O)CC2C(=O)N(c3ccc(F)cc3)C(=O)N2Cc2ccc3c(c2)OCO3)cc1 (stereo not given)	.	.	.	-51%	.	-5%
CCC(/C=C/C(C)C1CCC2C3CC=C4CC(O)CC[C@@]4(C)C3CC[C@@]12C)C(C)C (stereo not given in full)	.	-1%	.	-19%	.	.
O=C(CNC(=O)c1ccco1)OCc1c(F)cccc1Cl	4%	2%	-9%	19%	1%	15µM*
COC(=O)c1ccc(C(NC(=O)OCc2ccccc2)/C(F)=C/[C@@H](C)C(=O)NC2CCCCC2)cc1 (stereo not given in full)	.	-2%	.	-11%	.	.
O=C(NNC(=O)c1ccc(NC(=O)c2ccccc2)cc1)c1ccc(F)cc1	18µM*	.	8%	.	1%	1%
O=C(Nc1ccc2oc(-c3cccnc3)nc2c1)c1ccco1	16%	1%	?	3%	?	15µM*
COc1ccccc1CNC(=O)c1cc2cccc3c2n1CCS3	.	.	.	.	.	-14%
COc1ccc(NC(=O)c2ccc3nccnc3c2)cc1	?	-9%	2µM*	13µM*	4µM*	27µM*
COCCNc1nc2ccccc2n1CC(=O)c1ccc(OC)c(OC)c1	-5%	.	-1%	.	0%	-1%
SMILES	ELG1 genotox	Luc counter	Rab9 prom act	SMN2 splice enh	NPC1 promoter act	FLuc counter
CC(=O)N=c1sc2ccccc2n1C	14%	2%	14%	-16%	-3%	-1%
CC1CN(C(=O)Nc2ccc3c(c2)OCO3)CC(C)O1 (stereo not given)	?	-4%	27%	25%	27%	17µM*
COc1ccc(CCNc2ncnc3c2cnn3-c2ccc(F)cc2)cc1	.	.	.	.	.	-16%
O=C(CSc1nc2c([nH]c3ccccc32)c(=O)n1-c1ccccc1)Nc1ccccc1C(F)(F)F	.	.	.	.	.	3%
COc1cc(/C=N\NC(=O)c2ccc(Cn3nc([N+](=O)[O-])c(Cl)c3C)o2)ccc1O	12%	-2%	-2%	?	-3%	?
CC1(C)Cc2c(sc(NC(=O)C(=O)N3CCCC3)c2C(=O)O)CO1	3%	.	-5%	.	1%	-2%
Cc1c(N=Nc2c(-c3ccc([N+](=O)[O-])cc3)[nH]n(C(N)=S)c2=O)cccc1[N+](=O)[O-]	-15%	-2%	-34%	-62%	-33%	?
C/C(=N/NC(=O)c1ccccn1)c1ccc(O)cc1	16µM*	.	2.8µM*	.	3.5µM*	24µM*
COc1ccccc1Nc1nc(-c2cccs2)cs1	?	-5%	?	11µM*	13%	4.8µM*
CC1CCN(C(=O)Nc2cccc(NC(=O)N3CCC(C)CC3)c2)CC1	2%	-4%	0%	5%	10%	15µM*
c1cc(CSSCc2ccncc2)ccn1	.	-1%[7.66 µM]	.	-1%[9.22 µM]	.	.
COc1ccc(NC(=O)C(=S)NC2CCCCC2)cc1	8.2µM*	-2%	2.8µM*	13µM*	1.6µM*	5.4µM*
Cc1c(C(=O)OCC(=O)Nc2ccc(N3CCOCC3)cc2)oc2ccccc12	-6%	.	-3%	.	4%	4%
O=C(O)c1ccccc1OCc1nc2ccccc2s1	?	.	11%	.	?	3.8µM*
Cc1ccc(N=C2CCCCCN2C)c(C#N)c1	-3%	-2%	-1%	1%	0%	-12%
Cc1ccccc1Cn1c(=O)n(CCc2ccccc2)c(=O)c2sc3ccccc3c21	.	.	.	6%	.	-13%
O=C(Nc1cccnc1)Nc1ccc2c(c1)OCO2	17%	?	?	?	?	12µM*
COc1cc(C(=O)N2CC(=O)Nc3ccc(C)cc3C2c2ccc(F)cc2)cc(OC)c1OC (stereo not given)	.	.	.	-2%	.	0%
N#Cc1ccccc1OCc1nnc(-c2ccccc2Br)o1	?	.	1.4µM*	.	2µM*	5.4µM*
O=C(N/N=C/c1cccc(F)c1)c1cc(-c2ccco2)nc2ccccc12	8%	-1%	6%	?	1%	0.54µM*
Cc1cc(C)c(-n2[nH]nnc2=S)c(C)c1	1%	.	-4%	.	-2%	1%
COc1ccc(OC)c(N=c2ssnc2Cl)c1	-10%	-2%	1%	-4%	-5%	15µM*
CCc1ccc2oc(-c3cc(NC(=O)c4cc(OC)c(OC)c(OC)c4)ccc3O)nc2c1	.	.	.	-7%	.	3.8µM*
Cc1cccc(-c2nnc(-c3ccccc3)o2)c1	8.2µM*	-20%	?	11µM*	?	9.5µM*
COC1=C(c2ccccc2)C(=O)c2ccccc2C1=O	-8%	-2%	13%	-19%	-1%	-15%
